Screening data from PubChem.
Jurkat NFkB inh: inhibitors of induced NF-kB luciferase reporter, primary screen, TCR NF-kB activation inhibitor project, cell-based, luminescence, uHTS; Jurkat, PMA/ionomycin-induced NF-kB luciferase reporter; inhibition, % at 4 µM; 330,000 compounds, 0.53% hits; AID 435003, 2010; in the data active = inhibition above about 50%
697 NFkB inh: inhibitors of PMA/ionomycin-induced NF-kB reporter, 697 cells, primary screen, B-cell NF-kB inhibitor project, cell-based, luminescence, uHTS | 697 B-cell NF-kB luciferase reporter, 16 h | inhibition, % at 4 µM | 330,000 compounds, 0.33% hits; in the data active = inhibition above about 35%
Mdm2-MdmX inh: inhibitors of human Mdm2-MdmX association, primary screen, cell-based, luminescence, split luciferase, SaOS-2, uHTS. Protein Mdm4 (Homo sapiens) + E3 ubiquitin-protein ligase Mdm2 (Homo sapiens), …. SaOS-2 split-luciferase Mdm2/MdmX complementation. inhibition, % at 8 µM. 330,000 compounds, 3% hits;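 active = inhibition of at least 50% at 8 µM in the primary screen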
Target sequence (O15151 whole entry, looked up): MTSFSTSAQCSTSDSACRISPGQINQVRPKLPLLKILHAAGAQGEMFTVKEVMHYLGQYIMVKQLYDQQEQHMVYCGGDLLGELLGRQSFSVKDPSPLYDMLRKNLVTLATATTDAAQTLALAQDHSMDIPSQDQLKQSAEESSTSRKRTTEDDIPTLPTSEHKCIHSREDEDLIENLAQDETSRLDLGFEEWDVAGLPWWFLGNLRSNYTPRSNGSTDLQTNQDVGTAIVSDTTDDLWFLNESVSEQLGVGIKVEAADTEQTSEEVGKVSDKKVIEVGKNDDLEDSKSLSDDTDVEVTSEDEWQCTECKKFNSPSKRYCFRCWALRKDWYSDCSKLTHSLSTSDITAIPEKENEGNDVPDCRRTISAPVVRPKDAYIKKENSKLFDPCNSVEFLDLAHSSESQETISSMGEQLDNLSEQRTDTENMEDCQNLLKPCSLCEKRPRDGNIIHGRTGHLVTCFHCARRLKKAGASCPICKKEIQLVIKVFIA
Target sequence (Q00987 whole entry, looked up): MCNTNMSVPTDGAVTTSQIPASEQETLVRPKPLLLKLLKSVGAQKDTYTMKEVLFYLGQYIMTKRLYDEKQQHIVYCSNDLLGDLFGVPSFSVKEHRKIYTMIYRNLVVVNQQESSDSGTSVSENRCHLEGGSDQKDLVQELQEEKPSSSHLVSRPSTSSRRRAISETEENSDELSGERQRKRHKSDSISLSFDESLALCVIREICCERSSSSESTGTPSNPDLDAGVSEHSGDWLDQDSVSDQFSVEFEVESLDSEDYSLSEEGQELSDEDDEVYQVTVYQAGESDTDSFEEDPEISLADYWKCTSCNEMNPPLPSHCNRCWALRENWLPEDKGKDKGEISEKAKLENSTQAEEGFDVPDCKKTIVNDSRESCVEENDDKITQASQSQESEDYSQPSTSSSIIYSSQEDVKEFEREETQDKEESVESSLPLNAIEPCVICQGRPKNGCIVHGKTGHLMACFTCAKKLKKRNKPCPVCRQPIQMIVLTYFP
Gli-Sufu block: Gli-Sufu pathway antagonists, primary screen, luciferase luminescence, Sufu-KO-LIGHT cells, uHTS. Sufu-KO-LIGHT fibroblasts, Gli luciferase reporter luminescence. inhibition, % at 5 µM. 340,000 compounds, 0.74% hits;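 active = inhibition above about 55%, limit read from the data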;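 also: 0% = DMSO-treated cells and 100% = wells with medium but no cells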
Shn3 3UTR inh: reduction of Shn3 3'UTR firefly luciferase signal, primary screen, Schnurri-3 inhibitor project, cell-based, Clone20 osteoblasts, set 2. 360,000 compounds, 0.52% hits. inhibition, % at 12.5 µM. Clone20 osteoblast Shn3 3'UTR firefly luciferase, 24 h;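 active = mean inhibition of at least 75% with every replicate also reaching 75%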;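 also: 0% = median of neutral control wells and 100% = pilot-screen positive control compound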
Jurkat NFkB conf: PMA/ionomycin-induced NF-kB reporter inhibitors, Jurkat retest, confirmation, T-cell NF-kB inhibitor project, cell-based, luminescence, single concentration. shares compounds with Jurkat NFkB inh. Jurkat NF-kB luciferase, 16 h. inhibition, % at 4 µM. 2,700 compounds, 27% hits;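 active = inhibition reaching about 45% at 4 µM in either replicate, limit read from the data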;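 also: plate controls were PMA/ionomycin stimulated DMSO wells for no effect and unstimulated DMSO wells for full effect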
* = called active by the depositor; . = not tested or not shown. Most compounds without a hit are left out; they make up all but 3.8% or so of the library.

SMILES	Jurkat NFkB inh	697 NFkB inh	Mdm2-MdmX inh	Gli-Sufu block	Shn3 3UTR inh	Jurkat NFkB conf
Cc1cccn2cc(-c3ccc(Cl)cc3)nc12	-194	-241	-108	-119	-53	-111
Cc1ccc2nc(-c3ccc(NC(=O)Cc4cccs4)cc3)[nH]c2c1	-170	-115	-28	13	32	-119
Cc1ccc(-c2cc(C(=O)Nc3cc(C)ccc3O)no2)cc1	.	.	.	-17	-40	.
O=C(NCCc1ccccc1)C(=O)NCCC1CCCCN1S(=O)(=O)c1cccs1 (centres undefined)	8	-2	0	-4	10	.
OC(CN1C2=NCCN2c2ccccc21)c1ccc2c(c1)OCO2 (centres undefined)	63*	-1	-7	2	-8	12
CCOC(=O)C1=C(C)N(CCCC(=O)O)C(=O)NC1C(CC)CC (centres undefined)	-14	5	14	6	6	.
Cc1ccc(C2=NN=C(NC(=O)C(F)(F)F)SC2)cc1	.	.	.	-7	-49	.
COc1cccc(C(=O)/C=C/Nc2cccc(O)c2)c1	-199	-62	-257	-32	-15	-182
Cc1ccc(-n2nnc(-c3cccnc3Cl)n2)cc1	-173	-228	-153	-124	-119	-86
O=C(Nc1nc2c(s1)COc1ccccc1-2)c1cccs1	14	23	30	-81	-9	.
[O-][n+]1onc2c1CCc1c-2nn(-c2ccccc2Cl)[n+]1[O-]	59*	-12	43	2	14	12
CC(=O)Nc1ccc(N/C=C/C(=O)c2ccccc2)cc1	-109	-115	-30	-135	-87	.
Clc1ccc(OCc2nc(-c3ccccn3)no2)c(Br)c1	-165	-244	-33	-83	-12	-119
CCN(CC)S(=O)(=O)c1ccc(NC(=O)c2cccs2)cc1	3	-3	18	-4	-18	.
CCOC(=O)Cc1csc(NC(=O)c2ccc(S(=O)(=O)N3CCOCC3)cc2)n1	-3	9	17	-19	13	.
O=C(C1=C(O)C(=O)N(CCN2CCOCC2)C1c1cccc(F)c1)c1cc2ccccc2o1 (centres undefined)	-1	-18	12	-6	-19	.
Cc1ccc(-c2nc3cc(N)ccc3o2)cc1Br	-160	-140	-126	-86	-65	-88
Cc1ccc(O)c(NC(=O)c2cc(-c3ccccc3Cl)on2)c1	51*	-39	-37	8	-105	36
Nc1ccccc1-c1nnc(-c2ccc(-c3ccccc3)cc2)o1	-154	-175	-141	-68	-80	-74
Cc1ccc(C(=O)/C=C/Nc2ccc([N+](=O)[O-])cc2Br)cc1	-165	-187	22	-94	-85	-41
Cc1cccc(OCCC(=O)Nc2ccc(N3CCOCC3)cc2N2CCOCC2)c1	-10	0	-30	5	3	.
O=C1OC2C(O)COC23OC(O)CCC13O (centres undefined)	.	.	.	.	-3	.
CCOC(=O)CSc1nc2cc(OC)ccc2cc1C#N	-207	-190	-116	1	-80	-88
COc1ccc(Nc2ncnc3scc(-c4ccc(OC)cc4)c23)cc1	52*	-46	37	5	16	22
COc1ccc(C(=O)N2CCc3cc4c(cc3C2C)OCCCO4)cc1 (centres undefined)	10	14	8	-10	10	.
SMILES	Jurkat NFkB inh	697 NFkB inh	Mdm2-MdmX inh	Gli-Sufu block	Shn3 3UTR inh	Jurkat NFkB conf
CC(NC(=O)C(=O)N1CCCCC1)C(c1cccs1)N1CCN(c2ccccc2)CC1 (centres undefined)	-9	-18	8	-19	-12	.
C=CCn1c(SCc2cc(C(C)=O)ccc2OCC)nc2ccccc2c1=O	58*	7	36	14	28	36
Cc1ccc2nc(CSc3nc(C)cc(C)c3C#N)[nH]c2c1	-179	-182	-126	-30	-20	-56
Cc1ccc(S(=O)(=O)NCc2ccc(C(=O)N3CCN(c4ccc([N+](=O)[O-])cc4)CC3)cc2)cc1	59*	0	25	26	90*	53*
C[C@@H]1CN([C@H](C)CO)C(=O)c2cc(Br)cnc2O[C@@H]1CN(C)Cc1ccc(-c2ccccc2)cc1	.	.	.	.	-6	.
Cc1cccc(Nc2nc(-c3ccccn3)cs2)n1	-185	-169	-105	-61	-2	-93
COc1ccc(-c2c(C)nc3c(-c4ccc(F)cc4)cnn3c2N)cc1	-183	-207	32	-9	-77	-73
CC(C)c1ccc(NC(=O)c2csnn2)cc1	-162	-175	-87	-70	-97	-109
Cc1ccc(O)c(N/C=C/C(=O)c2ccc(F)cc2)c1	85*	-50	-20	24	-11	14
COc1ccc(N2CCN(CC(=O)Nc3ncc(C)s3)CC2)cc1	3	-2	-9	11	2	.
CC(C)=CCc1cc(-c2oc3cc(O)cc(O)c3c(=O)c2O)ccc1O	-6	6	8	-11	-2	.
C#CC1(O)CCC2C3CCC4=Cc5oncc5CC4(C)C3CCC21C (centres undefined)	.	.	.	.	60	.
Cc1cc(C(=O)Nc2ccc3ccccc3c2)c(C)o1	-176	-166	-189	-68	-72	-12
Cc1ccc2nc(-c3cccc(SC4CCCCC4)c3)c(NCc3ccccc3)n2c1	-17	-53	22	20	82	.
Nc1cc(Nc2ccccc2)ccn1	4	16	18	-6	10	.
Cc1cc(=O)c(C(=O)Nc2cccc(C(=O)NC3CC3)c2)nn1-c1ccccc1	.	.	.	.	-19	.
CCOc1cc(NC(=S)NCCc2ccccc2)c(OCC)cc1NC(C)=O	11	4	10	7	2	.
Nc1ccc(C(=O)Nc2nc3ccccc3s2)cc1	-201	-140	-144	-144	-24	-139
COc1ccc(/C=N/Nc2nccnc2Cl)c(OC)c1	-76	-50	-15	-47	-112	.
CCn1c(/C=C/c2ccccc2)nc2ccccc21	-170	-135	-164	-82	4	-134
Cc1ccc(-c2cn3cccc(C)c3n2)cc1	.	.	.	-2	-33	.
Cc1nn2c(N3CCN(C)CC3)c3c(nc2c1-c1ccccc1)CCCC3	4	-9	37	0	-2	.
Cc1cc(-c2ccc(C(C)C)c(S(=O)(=O)N3CCN(c4ccccc4)CC3)c2)on1	53*	-53	49	40	-33	47*
CCCN=C(C)c1c(-c2ccccc2)[nH]n(-c2nc3ccccc3s2)c1=O	-7	-17	30	-5	2	.
CC(C)(C)c1ccc(/C=N/NC(=O)c2ccccn2)cc1	-249	-215	-42	-1	0	-118
O=C(Nc1nc2ccc(F)cc2s1)c1cccs1	-192	-238	-189	-71	-67	-118
CCCN1CCN(C(=O)c2ccc3[nH]c(C)c(C)c3c2)CC1	.	.	.	.	-9	.
O=C(CSc1ccccc1)Nc1ccc2c(c1)OCCO2	-167	-17	-47	5	-14	-81
